Assay results taken from PubChem BioAssay (NCATS).
Records with an inconclusive call do not appear. A number with no mark means an inactive call. Activity calls are given as the source filed them. The call rests on the fitted dose curve.

These compounds were tested against Peroxisome proliferator-activated receptor delta (Homo sapiens) (UniProt Q03181) (assay: qHTS assay for small molecule agonists of peroxisome proliferator-activated receptor delta signaling (AID 588534;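 further: 0% = DMSO basal wells and 100% = positive control agonist at 10 µM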)). Conditions: HEK293T PPARdelta-UAS-bla, beta-lactamase ratio, 18 h; series mostly up to 76.7 µM; activation: at the top concentration.
Chain of Peroxisome proliferator-activated receptor delta (Homo sapiens) (Q03181 whole entry, looked up): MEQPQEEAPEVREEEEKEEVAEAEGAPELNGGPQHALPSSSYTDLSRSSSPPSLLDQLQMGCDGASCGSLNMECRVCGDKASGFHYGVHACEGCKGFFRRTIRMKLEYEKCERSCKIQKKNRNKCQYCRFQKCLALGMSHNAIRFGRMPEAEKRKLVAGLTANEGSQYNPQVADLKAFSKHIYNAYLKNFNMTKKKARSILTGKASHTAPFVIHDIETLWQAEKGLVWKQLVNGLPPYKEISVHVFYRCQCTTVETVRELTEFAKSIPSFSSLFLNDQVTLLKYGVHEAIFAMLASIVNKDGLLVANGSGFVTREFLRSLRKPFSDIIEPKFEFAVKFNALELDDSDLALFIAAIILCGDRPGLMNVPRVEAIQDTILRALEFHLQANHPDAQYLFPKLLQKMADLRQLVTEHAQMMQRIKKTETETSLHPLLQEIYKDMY
Text: NIH Chemical Genomics Center [NCGC] U.S. Environmental Protection Agency [EPA] National Institutes of Environmental Health Sciences [NIEHS] National Toxicology Program [NTP] NCGC Assay Overview The Peroxisome proliferator-activated receptors (PPARs) are lipid-activated transcription factors of the nuclear receptor superfamily with three distinct subtypes namely PPAR alpha, PPAR delta (also called PPAR beta) and PPAR gamma. All these subtypes heterodimerizes with Retinoid X receptor (RXR) and have different physiological functions. […] This role of PPAR delta implicates the potential use of its ligands in the treatment of metabolic disorders.
Compounds were screened in a titration series in 1536-well format. […] Concentration-response titration points for each compound were fitted to the Hill equation yielding concentrations of half-maximal stimulation (EC50) and maximal response (efficacy) values. qHTS protocol for PPAR-delta beta-lactamase assay in agonist mode [Step] [Parameter] [Value] [Description] 1. Reagent; 6 uL; 4000 cells/well 2. Incubation; 37 C for 5 hrs 3. Compounds; 23 nL; 0.59 nM to 92 uM 4. […] Incubation; 37 C for 18 hrs 6. Detection reagent; 1 uL of CCF4-dye 7. Incubation; RT for 2 hrs 8. Detection; Fluorescence; Envision plate reader
In the case of `CCCCCCC(O)CCCCCCCCCCC(=O)OC` (stereo not given), the “activation” value is reported as 1.82%.
`CCCOCC(=Nc1ccc(Cl)cc1C(F)(F)F)n1ccnc1` was tested, and the “activation” value was -4.56%.
In the case of `Cc1cccc2sc(N)nc12`, the “activation” value is reported as 2.52%.
For `C/C=C(/C)C#N`, the “activation” value was 3.11%.
In the case of `O=S(=O)(O)c1cc(S(=O)(=O)O)c2c(N=Nc3ccccc3)c(O)ccc2c1`, the “activation” value is reported as 1.29%.
`CCOP(=O)(OCC)OC(Cl)C(Cl)(Cl)Cl` (stereo not given) was tested, and the “activation” value was 4.39%.
With `Nc1ccc(-c2ccc(N)c(O)c2)cc1O` the “activation” value was 14.5%.
For `Cc1ccc(C(=O)c2ccccc2)cc1`, the “activation” value was -3.48%.
In the case of `O=C1CCC(C2CCCCC2)CC1`, the “activation” value is reported as 1.85%.
In the case of `COC(=O)c1sccc1S(=O)(=O)NC(=O)Nc1nc(C)nc(OC)n1`, the “activation” value is reported as -5.55%.
With `CC(C)=CC1[C@H](C(=O)OCc2cccc(Oc3ccccc3)c2)C1(C)C` (stereo not given in full) the “activation” value was 0.101%.
For `CCS(=O)(=O)c1cccnc1S(=O)(=O)NC(=O)Nc1nc(OC)cc(OC)n1`, the “activation” value was 2.19%.
In the case of `Cc1cc(Cl)ccc1OC(C)C(=O)O` (stereo not given), the “activation” value is reported as -3.48%.
For `Cc1cnc(C2=NC(C)(C(C)C)C(=O)N2)c(C(=O)O)c1` (stereo not given), the outcome was “inactive”.
For `Cc1c(N)cccc1N`, the “activation” value was 4.5%.
In the case of `CN(C)CCCCl`, the “activation” value is reported as 4.97%.
For `Oc1c(Cl)ccc(Cl)c1Cl`, the “activation” value was -3.64%.
For `CCCC1COC(Cn2cncn2)(c2ccc(Cl)cc2Cl)O1` (stereo not given), the outcome was “inactive”.
For `CN(C)CCOCCN(C)C`, the “activation” value was -1.52%.
In the case of `O=[N+]([O-])c1cccc(Cl)c1Cl`, the outcome is reported as “inactive”.
For `O=[N+]([O-])c1ccccc1CCO`, the “activation” value was -2.16%.
`C/C=C/C=C/C=O` was tested, and the “activation” value was 9.83%.
With `CCNc1nc(Cl)nc(NC(C)(C)C)n1` the “activation” value was -6.09%.
In the case of `COC(=O)c1ccc(CNS(C)(=O)=O)cc1S(=O)(=O)NC(=O)Nc1nc(OC)cc(OC)n1`, the “activation” value is reported as -8.83%.
`CCOC(C)=O` was tested, and the “activation” value was 8.97%.
In the case of `CC(C)(N=C=O)c1cccc(C(C)(C)N=C=O)c1`, the “activation” value is reported as 2.17%.
With `CC(=O)CC(=O)Nc1ccccc1` the outcome was “inactive”.
In the case of `O=c1n(CCO)c(=O)n(CCO)c(=O)n1CCO`, the “activation” value is reported as 3.81%.
For `c1ccc(Nc2ccccc2)cc1`, the outcome was “inactive”.
In the case of `NC=O`, the “activation” value is reported as 6.98%.
In the case of `OCC(O)CO`, the outcome is reported as “inactive”.
`CC(C)(C)C(O)/C(=C\c1ccc(Cl)cc1Cl)n1cncn1` (stereo not given) was tested, and the “activation” value was -10.8%.
In the case of `CN(C)c1cccc(O)c1`, the “activation” value is reported as 3.98%.
With `CC1(N)CCC(C(C)(C)N)CC1` (stereo not given) the “activation” value was 0.268%.
With `CC(=O)N(CCN(C(C)=O)C(C)=O)C(C)=O` the “activation” value was -1.83%.
With `c1ccccc1` the outcome was “inactive”.
`C=CC(=O)OCC(C)OCC(C)OCC(C)OC(=O)C=C` (stereo not given) was tested, and the “activation” value was -1.67%.
For `CCO`, the “activation” value was 11.9%.
In the case of `Clc1ccc(-c2cc(Cl)c(Cl)cc2Cl)cc1Cl`, the “activation” value is reported as 2.66%.
`Cc1ccc2c(c1[N+](=O)[O-])C(=O)c1ccccc1C2=O` was tested, and the “activation” value was -6.51%.
